Screening data from PubChem BioAssay.
DAX1 inh-1 – DAX1 (NR0B1) inhibitors, primary screen, cell-based, HEK293, Gal4-DAX1, luciferase luminescence. Nuclear receptor subfamily 0 group B member 1 (Homo sapiens), P51843. HEK293 Gal4-DAX1 luciferase reporter. inhibition, % at 6.75 µM. 0.99% of 340,000 active. AID 504766, 2011;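 active means inhibition above the mean over all tested compounds plus 3 SD, cut at about 4.2% in these data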;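 further: 0% = DAX1-transfected cells with DMSO and 100% = empty-vector control cells with DMSO; inhibition shows as a rise in luminescence from relieved DAX1 repression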
Target sequence (P51843 207-470 limits assumed): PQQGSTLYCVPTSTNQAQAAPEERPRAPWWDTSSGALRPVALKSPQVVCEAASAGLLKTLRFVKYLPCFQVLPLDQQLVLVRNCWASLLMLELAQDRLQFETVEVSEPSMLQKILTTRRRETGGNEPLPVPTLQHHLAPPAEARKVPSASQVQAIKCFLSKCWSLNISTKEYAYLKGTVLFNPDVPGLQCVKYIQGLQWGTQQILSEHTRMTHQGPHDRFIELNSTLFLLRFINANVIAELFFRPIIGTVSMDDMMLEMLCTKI
ssDAF-12 act – S. stercoralis DAF-12 nuclear receptor activators, primary screen, cell-based, luminescence, HEK293, GRIP1 co-expression, lit1-tk-luc. Nuclear hormone receptor DAF-12 (Strongyloides stercoralis). activation, % at 6.8 µM. HEK293 ssDAF-12/GRIP1 lit1-tk-luc reporter; % of 3 µM dafachronic acid response. 1% of 370,000 active;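 active means activation above the mean over all tested compounds plus 3 SD, cut at about 0.9% in these data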;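 further: 0% = DMSO-only wells and 100% = 3 µM delta7-dafachronic acid wells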
hcDAF12 agonist – H. contortus DAF-12 nuclear receptor activators, primary screen, cell-based, luminescence, HEK293, lit1-tk-luc reporter; AID 652067, 2013; 1.4% of 370,000 active; HEK293 hcDAF-12 lit1-tk-luc reporter; 0% DMSO, 100% Δ7-dafachronic acid; activation, % at 6.8 µM;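 active means activation above the mean of all tested compounds plus 3 SD, cut at about 5.5% in these data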;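 further: 100% = response to 3 µM Δ7-dafachronic acid high control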
hgDAF-12 ag – H. glycines DAF-12 receptor agonists, primary screen, cell-based, luminescence, HEK293, GAL4 fusion, UAS-luciferase. Nuclear hormone receptor DAF-12 (Heterodera glycines), GAL4 fusion. HEK293 GAL4-hgDAF12 UAS-luciferase reporter, agonist luminescence; normalized to butyrate control. activation, % at 6.8 µM. 1.8% of 370,000 active. AID 687014, 2013;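 active means activation above a cutoff set at the mean of all screened compounds plus 3 SD, cut at about 10% in these data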;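 further: 0% = DMSO wells and 100% = sodium butyrate wells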
DAX1 inh-2 – DAX1 (NR0B1) inhibitors on StAR promoter, primary screen, cell-based, luminescence, SF-1 (NR5A1), full-length DAX-1; inhibition, % at 6.8 µM; 1.1% of 370,000 active; AID 652010, 2013; HEK293T StAR-luciferase reporter, SF-1/DAX-1 repression relief;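 active means inhibition above the mean over all tested compounds plus 3 SD, cut at about 3.6% in these data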;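 further: 0% = DAX-1 cells with DMSO and 100% = cells lacking DAX-1 with DMSO; higher inhibition means more luminescence from relief of DAX-1 repression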
LXRb hcDAF ctr – LXR agonists, Gal4 luciferase reporter, confirmation, counter-screen for hcDAF-12 agonist project, cell-based, luminescence, HEK293, H. contortus campaign. shares compounds with hcDAF12 agonist. HEK293 Gal4-LXR tk-luc reporter, 24 h; normalized: DMSO 0%, positive control 100%. activation, % at 6.8 µM. 3,400 tested, under 10 active;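 active means mean percent activation of the reporter above a cutoff set as the average over tested compounds plus their standard deviation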
hcDAF12 conf – H. contortus DAF-12 receptor agonists, confirmation, cell-based, luminescence, HEK293, lit1-tk-luc, triplicate | shares compounds with hcDAF12 agonist | 61% of 3,400 active | AID 743032, 2013 | HEK293 hcDAF-12 lit1-tk-luc reporter; % of Δ7-dafachronic acid response | activation, % at 6.8 µM;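 active means mean activation across triplicate tests above the threshold derived from the earlier primary screen, cut at about 5.5% in these data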;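 further: 0% = DMSO only wells and 100% = 3 µM Δ7-dafachronic acid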
hgDAF12 ag – H. glycines DAF-12 receptor agonists, confirmation, cell-based, luminescence, HEK293, GAL4-LBD fusion; shares compounds with hgDAF-12 ag; HEK293 GAL4-hgDAF12 luciferase reporter, agonist mode; percent of butyrate response; activation, % at 6.8 µM; 80% of 3,300 active;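 active means mean activation over triplicate wells above the hit cutoff derived from the earlier primary screen, cut at about 11% in these data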;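 further: 0% = DMSO low control and 100% = 2 mM sodium butyrate high control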
LXR ag 2 – LXR agonists, Gal4 luciferase reporter, confirmation, counter-screen for hgDAF-12 agonist project, cell-based, luminescence, HEK293, H. glycines campaign; shares compounds with hgDAF-12 ag; 24 h; 3,300 tested, under 10 active; activation, % at 6.8 µM; AID 743051, 2013;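 active means mean activation of the triplicate above a set limit carried over from the primary screen, none filed active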
Active calls of the source: *; . = no result given. Hits are enriched below; roughly 4.1% of the tested compounds scored in any of these assays.

SMILES	DAX1 inh-1	ssDAF-12 act	hcDAF12 agonist	hgDAF-12 ag	DAX1 inh-2	LXRb hcDAF ctr	hcDAF12 conf	hgDAF12 ag	LXR ag 2
COc1ccc(Nc2nc(-c3cc4cccc(OC)c4oc3=O)cs2)cc1	3	-1	-2	5	0	.	.	.	.
Cc1cc(NC(=O)c2ccc(C(C)(C)C)cc2)no1	2	0	7.2*	15*	3	2	5.6*	21*	1
Cc1ccc(C(=O)Nc2ccc3ccccc3n2)cc1	1	2.7*	8.2*	15*	3	2	8.4*	21*	1
O=C(Nc1ccc2c(c1)Cc1ccccc1-2)c1ccc(Br)o1	0	-1	-1	6	0	.	.	.	.
COCc1cccc(-c2cc(C(=O)OC)c3n(c2=O)CCC3)c1	.	-1	-1	-1	-2	.	.	.	.
Cc1ccn2cc(-c3cccc(S(=O)(=O)N4CCCC4)c3)nc2c1	-1	-1	-2	0	-1	.	.	.	.
CC1=NC(=O)C(N=Nc2cccc(C(=O)O)c2)N1c1ccccc1 (configuration not stated)	-4	1.5*	10*	16*	3	1	13*	16*	1
O=[N+]([O-])c1cccc2ccc(/C=C/c3ccc(Cl)cc3)nc12	0	0	4	6	1	.	.	.	.
O=C(N[C@@H](Cc1ccccc1)c1nc2ccccc2[nH]1)c1ccc([N+](=O)[O-])cc1	.	-1	1	2	0	.	.	.	.
Cc1noc(C)c1NC(=O)Nc1ccc2c(c1)C(=O)N([C@H](C)CO)C[C@H](C)[C@H](CN(C)C)O2	0	-1	-1	0	1	.	.	.	.
Cc1nc2nc(-c3ccc(F)cc3)cn2nc1C	0	0	7.1*	14*	3	1	5	12*	1
O/N=C(\COc1ccccc1O)c1ccccc1	-1	-1	0	0	0	.	.	.	.
O=[N+]([O-])c1nn(-c2ccccc2)n(O)c1=NCc1ccc2c(c1)OCO2	1	-1	2	4	1	.	.	.	.
O=C(Nc1ccc2c(c1)OCO2)c1ccccc1	1	0	9.3*	16*	2	1	4	18*	1
Cc1ccc(-c2nc(N/N=C/c3cccnc3)c3ccccc3n2)cc1	-2	2.9*	13*	14*	1	2	12*	21*	1
O=C(CCc1nnc(CCCc2ccccc2)o1)NC(C1CC1)C1CC1	5.0*	1	7.3*	16*	2	1	4	15*	1
Nc1cc(-c2nc3ncccc3o2)ccc1Cl	2	1.4*	12*	14*	3	1	8.3*	10	0
Cc1ccc(Nc2nc(-c3ccncc3)cs2)cc1	1	2.4*	8.9*	16*	4.2*	1	7.2*	19*	1
CCCOc1ccc(-c2nc(CSCC(=O)NC3CC3)c(C)o2)cc1	.	-2	-2	-1	.	.	.	.	.
